The inhibition is the drop in the measured response relative to a control, in per cent. The AC50 is the midpoint of the concentration-response curve, whichever way the signal moves.

Results filed as inconclusive are left out. For some of these results: Measured potencies and affinities stand elsewhere. Calls of active or inactive are those of the source. Unless noted, how the calls were made is not given here.

The target of assay [1] is ATP-dependent translocase ABCB1 (Homo sapiens) (UniProt P08183). As to the kind of experiment: P-glycoprotein substrate transport blockade – cell-based (AID 377; in the data active means fluorescence slope change above about 50%). The settings on record: MDR1-expressing cells, fluorescent substrate accumulation slope; stronger effect = higher value; concentration not given here.
Assay [2] has as its system Neuropilin-2 / VEGF-C interaction (human). As to the kind of experiment: small molecules blocking Neuropilin-2/VEGF-C interaction – biochemical, microplate binding format, z-score (AID 743281). The settings on record: microplate NRP2/VEGF-C binding assay; stronger effect = lower value.
The nature of assay [3]: chitosan synthesis blockers in C. neoformans – flow cytometry, Cibacron Brilliant Red staining (AID 1347148).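 Further: compound exposure lasted three days at 37 degrees C.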 Particulars: Cryptococcus neoformans chitosan, stronger effect = lower value; at 99.1 µM unless noted. In general terms: In flow cytometry, cells or beads pass a laser one at a time.
Assay [4] is described as follows: antimalarial activity against Dd2 strain (AID 2302;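 active means growth inhibition above 50% at the single 2 µM test dose, taken to imply half-maximal potency below 2 µM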;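 further: 0% = DMSO untreated growth and 100% = chloroquine plus artemisinin killed control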). Particulars: P. falciparum Dd2 in RBCs, LDH growth readout, 72 h; at 2 µM; stronger effect = higher value.
The target in assay [5] is L-lactate dehydrogenase (Plasmodium falciparum (isolate CDC / Honduras)) (UniProt Q27743). As to the kind of experiment: PfLDH activity inhibition – cell lysate, 3D7 strain, counter-screen for P. falciparum growth inhibition project (AID 2304).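 Further: 0% = vehicle and 100% = reference inhibitor.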 The settings on record: P. falciparum 3D7 crude extract, LDH APAD/NBT absorbance; at 2 µM; stronger effect = higher value. A general note: A counterscreen serves to expose hits that act by an unwanted route or on another target.

Assay [6] is described as follows: inhibition of 3D7 malaria parasite growth – strain 3D7 (AID 2306).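 Further: 0% = DMSO wells and 100% = chloroquine plus artemisinin control wells.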 Particulars: P. falciparum 3D7 erythrocytic growth, LDH absorbance, 72 h; at 2 µM; stronger effect = higher value.
Assay [7] has as its target Calcium-dependent protein kinase 1 (Plasmodium falciparum (isolate 3D7)) (UniProt P62344). As to the kind of experiment: PfCDPK1 kinase inhibitors, biochemical, TCAMS library (AID 1159585; cut-off not given, nearly all actives have IC50 up to about 0.98 µM;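 further: inhibitors leave more ATP so luminescence rises with inhibition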). Particulars: recombinant PfCDPK1, Kinase-Glo ATP depletion luminescence. Background: In Kinase-Glo more light means more ATP remaining.
The target of assay [8] is Plasmodium falciparum protein kinase 6 (PK6, PF3D7_1337100) (UniProt Q8IDW1). As to the kind of experiment: PfPK6 kinase inhibitors, biochemical, TCAMS library (AID 1159586). The settings on record: recombinant PfPK6, Kinase-Glo ATP depletion luminescence.
Assay [9] addresses Protein kinase 7 (PK7), Plasmodium falciparum 3D7 (PF3D7_0213400) (UniProt Q7YTF7). Put plainly: inhibition of Plasmodium PK7 catalytic activity – biochemical, TCAMS antimalarial set, Kinase-Glo luminescence (AID 1159587). Particulars: recombinant PfPK7, Kinase-Glo ATP depletion luminescence.
The target of assay [10] is Calcium-dependent protein kinase 4 (Plasmodium falciparum (isolate 3D7)) (UniProt Q8IBS5). As to the kind of experiment: PfCDPK4 kinase inhibitors, biochemical, TCAMS library (AID 1159588; cut-off not given, nearly all actives have IC50 up to about 0.91 µM). The settings on record: recombinant PfCDPK4, Kinase-Glo ATP depletion luminescence.
Assay [11] is described as follows: growth inhibition, single agents and combos, LFS_MB_1R, cell-based, cisplatin or BGB combos, synergistic combos for chromothripsis tumors (AID 1671452; in the data active means inhibition above about 80%;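 further: cells exposed for 96 hours before readout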). The settings on record: LFS_MB_1R medulloblastoma cells, stronger effect = higher value.
Assay [12] can be described thus: growth inhibition, single agents and combos, CRL2098, cell-based, BGB or cisplatin IC20 combos, synergistic combos for chromothripsis tumors (AID 1671454; in the data active means inhibition above about 80%;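 further: cells exposed for 96 h before readout; 0% = vehicle DMSO and 100% = killing by high DMSO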). The settings on record: CRL2098 osteosarcoma cells, drug combinations, stronger effect = higher value.
Assay [13] is described as follows: growth inhibition, single agents and combos, HD-MB03, cell-based, BGB or cisplatin IC20 combos, synergistic combos for chromothripsis tumors (AID 1671455; in the data active means inhibition above about 83%;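 further: 0% = vehicle DMSO and 100% = high DMSO as cytotoxic control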). Particulars: HD-MB03 medulloblastoma cells, stronger effect = higher value.
Assay [14] can be described thus: growth inhibition, single agents and combos, UWB1.289, cell-based, BGB or cisplatin combos, synergistic combos for chromothripsis tumors (AID 1671456; in the data active means inhibition above about 80%;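 further: cells exposed to compound for four days; 0% = vehicle DMSO and 100% = killing by high DMSO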). Particulars: UWB1.289 ovarian carcinoma cells, stronger effect = higher value.
Assay [15] can be described thus: growth inhibition, single agents and combos, LFS_MB_2R, cell-based, cisplatin combos, synergistic combos for chromothripsis tumors (AID 1671457; in the data active means inhibition above about 80%;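 further: cells exposed to compound for four days before readout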). The settings on record: LFS_MB_2R medulloblastoma cells, stronger effect = higher value.
Assay [16] can be described thus: UWB1.289_BRCA1 ovarian cancer growth, cell-based, BGB or cisplatin combinations (AID 1671459; in the data active means inhibition above about 80%). Particulars: UWB1.289 BRCA1 ovarian carcinoma, drug combinations, stronger effect = higher value.
Assay [17] in a line: drug combination toxicity in non-malignant astrocytes – cell-based, BGB or cisplatin IC20 combos, cytotoxicity control for chromothriptic childhood tumor combination screen (AID 1671460; in the data active means inhibition above about 80%;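 further: cells exposed to compounds for 96 hours before viability readout; 0% = vehicle and 100% = killing control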). Particulars: Human astrocytes, viability inhibition, drug combinations, at 0.5 µM, stronger effect = higher value.
Assay [18] can be described thus: CRL1545 cell growth, single agent and combined, cisplatin and BGB IC20 combos (AID 1671464; in the data active means inhibition above about 80%;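 further: cells exposed to compound for 96 hours before readout; 0% = vehicle DMSO and 100% = high DMSO killing control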). Particulars: CRL1545 osteosarcoma cells, stronger effect = higher value.
Assay [19] can be described thus: viability loss in pontine glioma line – cell-based, SU-DIPG-IV, MIPE4.0, CellTiter-Glo, qHTS, dose response (AID 1347063; cut-off not given, nearly all actives have AC50 up to about 30 µM;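 further: compound exposure lasted 48 hours before the viability readout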). Particulars: CellTiter-Glo ATP luminescence.
Where [20] appears, read: measured here: combination with cisplatin, at 0.5 µM.
The mark [21] stands for this setting: measured here: combination with cisplatin, at 5 µM.

Sequence of Plasmodium falciparum protein kinase 6 (PK6, PF3D7_1337100) (Q8IDW1 1-305): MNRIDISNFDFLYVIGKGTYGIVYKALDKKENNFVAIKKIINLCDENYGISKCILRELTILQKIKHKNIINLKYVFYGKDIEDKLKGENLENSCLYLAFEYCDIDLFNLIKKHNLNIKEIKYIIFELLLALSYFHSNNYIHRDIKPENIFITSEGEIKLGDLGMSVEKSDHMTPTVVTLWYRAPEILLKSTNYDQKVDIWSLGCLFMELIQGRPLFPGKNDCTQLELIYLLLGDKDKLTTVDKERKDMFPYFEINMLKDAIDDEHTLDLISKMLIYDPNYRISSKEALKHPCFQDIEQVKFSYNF
Sequence of Calcium-dependent protein kinase 1 (Plasmodium falciparum (isolate 3D7)) (P62344 whole entry, looked up): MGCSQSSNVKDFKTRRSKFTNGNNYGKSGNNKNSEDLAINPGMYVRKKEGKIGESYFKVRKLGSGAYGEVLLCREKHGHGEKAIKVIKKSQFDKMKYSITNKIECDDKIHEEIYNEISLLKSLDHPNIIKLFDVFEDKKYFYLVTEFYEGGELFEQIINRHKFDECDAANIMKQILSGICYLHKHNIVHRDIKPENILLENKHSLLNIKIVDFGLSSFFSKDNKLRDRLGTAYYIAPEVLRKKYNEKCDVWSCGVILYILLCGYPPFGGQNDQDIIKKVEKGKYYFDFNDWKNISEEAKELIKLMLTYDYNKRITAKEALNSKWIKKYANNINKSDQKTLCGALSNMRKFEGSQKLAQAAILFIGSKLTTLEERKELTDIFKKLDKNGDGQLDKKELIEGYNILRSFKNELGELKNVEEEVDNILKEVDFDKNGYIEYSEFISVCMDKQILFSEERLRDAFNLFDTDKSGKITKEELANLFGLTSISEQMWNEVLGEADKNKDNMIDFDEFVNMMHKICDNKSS
Sequence of ATP-dependent translocase ABCB1 (Homo sapiens) (P08183 whole entry, looked up): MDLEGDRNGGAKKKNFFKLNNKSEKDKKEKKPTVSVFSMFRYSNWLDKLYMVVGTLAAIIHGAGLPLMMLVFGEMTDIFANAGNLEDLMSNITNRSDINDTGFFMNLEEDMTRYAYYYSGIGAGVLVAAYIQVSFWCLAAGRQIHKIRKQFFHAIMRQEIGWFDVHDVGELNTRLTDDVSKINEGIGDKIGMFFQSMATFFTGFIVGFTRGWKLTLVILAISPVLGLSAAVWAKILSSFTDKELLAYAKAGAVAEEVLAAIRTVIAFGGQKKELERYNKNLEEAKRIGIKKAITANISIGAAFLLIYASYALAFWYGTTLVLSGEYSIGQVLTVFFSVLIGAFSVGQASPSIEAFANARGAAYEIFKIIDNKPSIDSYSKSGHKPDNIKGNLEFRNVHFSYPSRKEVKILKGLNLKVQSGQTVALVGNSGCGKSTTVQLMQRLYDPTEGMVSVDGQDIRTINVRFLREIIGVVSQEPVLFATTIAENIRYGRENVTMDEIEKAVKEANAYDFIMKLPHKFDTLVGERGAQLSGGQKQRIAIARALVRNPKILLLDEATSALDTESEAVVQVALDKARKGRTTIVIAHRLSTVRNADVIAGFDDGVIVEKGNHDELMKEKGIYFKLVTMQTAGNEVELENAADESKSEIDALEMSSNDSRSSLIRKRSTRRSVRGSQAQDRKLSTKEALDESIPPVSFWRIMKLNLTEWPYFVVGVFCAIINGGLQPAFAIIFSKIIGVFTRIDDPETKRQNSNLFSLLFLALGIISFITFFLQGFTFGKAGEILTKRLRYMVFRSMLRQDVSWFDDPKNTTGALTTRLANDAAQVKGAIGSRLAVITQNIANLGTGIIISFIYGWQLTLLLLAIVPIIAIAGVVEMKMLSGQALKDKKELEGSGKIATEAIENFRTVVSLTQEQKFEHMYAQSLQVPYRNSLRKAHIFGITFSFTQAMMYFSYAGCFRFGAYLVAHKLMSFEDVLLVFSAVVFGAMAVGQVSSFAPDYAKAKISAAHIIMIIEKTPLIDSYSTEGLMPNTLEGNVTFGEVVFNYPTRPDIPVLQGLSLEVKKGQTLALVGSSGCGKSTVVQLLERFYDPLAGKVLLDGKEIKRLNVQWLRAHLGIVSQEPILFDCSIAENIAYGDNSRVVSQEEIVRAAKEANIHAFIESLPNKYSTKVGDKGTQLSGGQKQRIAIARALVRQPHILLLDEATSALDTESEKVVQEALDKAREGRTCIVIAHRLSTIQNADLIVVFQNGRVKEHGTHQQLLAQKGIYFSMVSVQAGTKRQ
Sequence of Protein kinase 7 (PK7), Plasmodium falciparum 3D7 (PF3D7_0213400) (Q7YTF7 1-343): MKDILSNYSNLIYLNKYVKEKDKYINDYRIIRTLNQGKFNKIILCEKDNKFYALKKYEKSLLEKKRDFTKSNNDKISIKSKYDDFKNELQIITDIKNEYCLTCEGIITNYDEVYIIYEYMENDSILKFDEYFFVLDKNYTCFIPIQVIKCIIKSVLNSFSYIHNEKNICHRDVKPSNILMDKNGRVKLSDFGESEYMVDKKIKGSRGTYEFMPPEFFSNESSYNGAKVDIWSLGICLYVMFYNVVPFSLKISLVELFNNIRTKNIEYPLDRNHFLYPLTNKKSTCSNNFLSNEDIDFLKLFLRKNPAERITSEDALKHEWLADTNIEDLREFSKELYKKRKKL
Sequence of Calcium-dependent protein kinase 4 (Plasmodium falciparum (isolate 3D7)) (Q8IBS5 whole entry, looked up): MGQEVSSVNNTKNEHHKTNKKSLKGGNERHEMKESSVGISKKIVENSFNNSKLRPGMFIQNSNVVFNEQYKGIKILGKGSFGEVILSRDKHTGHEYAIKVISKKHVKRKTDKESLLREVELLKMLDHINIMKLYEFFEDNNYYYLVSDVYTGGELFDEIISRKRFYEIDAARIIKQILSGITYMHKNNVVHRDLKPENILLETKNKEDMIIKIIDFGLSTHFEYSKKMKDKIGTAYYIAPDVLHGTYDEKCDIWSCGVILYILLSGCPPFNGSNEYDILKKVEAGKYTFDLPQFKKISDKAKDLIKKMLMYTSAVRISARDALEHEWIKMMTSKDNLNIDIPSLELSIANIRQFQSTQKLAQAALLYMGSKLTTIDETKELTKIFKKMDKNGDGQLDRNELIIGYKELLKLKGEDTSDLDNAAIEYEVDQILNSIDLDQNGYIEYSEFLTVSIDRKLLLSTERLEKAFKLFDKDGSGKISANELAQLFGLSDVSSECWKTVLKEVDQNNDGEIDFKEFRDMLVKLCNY
Sequence of L-lactate dehydrogenase (Plasmodium falciparum (isolate CDC / Honduras)) (Q27743 whole entry, looked up): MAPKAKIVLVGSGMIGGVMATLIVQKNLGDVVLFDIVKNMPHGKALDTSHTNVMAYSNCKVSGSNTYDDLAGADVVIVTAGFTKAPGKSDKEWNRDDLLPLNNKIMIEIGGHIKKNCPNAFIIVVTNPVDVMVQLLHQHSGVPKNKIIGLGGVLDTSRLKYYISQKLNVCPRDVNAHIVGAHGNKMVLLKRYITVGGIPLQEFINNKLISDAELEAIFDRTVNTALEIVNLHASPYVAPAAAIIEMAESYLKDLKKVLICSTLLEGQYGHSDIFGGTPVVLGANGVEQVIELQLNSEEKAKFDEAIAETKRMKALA

For `Clc1cccc(Cl)c1NC1=NCCN1`, in [1], the fluorescence slope change is 110% (active). The z-score in assay [2] is 0.177 (inactive). For the same molecule, the fold fluorescence in assay [3] is 4.6 [at 217.3 µM] (inactive).
Turning to `CCN(CC)CCCC(C)Nc1c2ccc(Cl)cc2nc2ccc(OC)cc12` (centres undefined), the fluorescence slope change in [1] was 75.1% (active). Moreover, the growth inhibition in assay [4] and in assay [6] was 101% (active) in each case. In addition, the inhibition was 0% (inactive) in [5]; 3.87% (inactive) in assay [11] (at 0.5 µM); -25.2% in assay [11] (measured here: combination with BGB IC40, at 0.05 µM); 4.45% in [11] (setting [20]); 100% in assay [11] (setting [21]); -21.4% (inactive) in [12] (at 0.5 µM). Besides, the inhibition is -24.3% in [12] (measured here: combination with BGB at IC20, at 0.5 µM); -28% in [12] (measured here: combination with cisplatin at IC20, at 0.5 µM); 0.06% (inactive) in assay [13] (at 0.5 µM); 19% in assay [13] (measured here: combo with BGB at IC20, at 0.5 µM); -11.8% in assay [13] (measured here: combo with cisplatin at IC20, at 0.5 µM); 5.88% (inactive) in assay [14] (at 0.5 µM). The inhibition in assay [14] (measured here: inhibition with BGB combination, at 0.05 µM) is -7.63%; in assay [14] (measured here: inhibition with cisplatin combination, at 0.05 µM) it was -3.99%; in assay [15] (at 0.5 µM), 2.36% (inactive); in assay [15] (setting [20]) it was 15%; in assay [15] (setting [21]), 96.1%; in assay [16] (BGB combination, concentration series, at 5 µM), 103%. The inhibition in [16] (at 0.5 µM) was 1.64% (inactive); in assay [16] (cisplatin combination, concentration series, at 5 µM) it was 117%; in assay [17], -27.9% (inactive); in [17] (measured here: combo with BGB IC20) it was -30.9%; in assay [17] (measured here: combo with cisplatin IC20), -37.3%; in [18] (at 0.5 µM) it was 9.17% (inactive). For the same molecule, the inhibition was -5.37% in assay [18] (measured here: with BGB IC20 combination, at 0.5 µM); 14.5% in assay [18] (measured here: with cisplatin IC20 combination, at 0.5 µM); -8.93% in [18] (single agent, at 0.05 µM); 99.9% in [18] (single agent, at 5 µM). The outcome in assay [7], in assay [8], in assay [9] and in assay [10] was inactive.
Turning to `CN1C(C(=O)Nc2ccccn2)=C(O)c2ccccc2S1(=O)=O`, the z-score in assay [2] is -1.26 (inactive). Further, in assay [3], the fold fluorescence is 4.04 [at 150.9 µM] (inactive).
With `Oc1ccc(/C=C/c2cc(O)cc(O)c2)cc1`, the fluorescence slope change in assay [1] was 28.4% (inactive). Moreover, the z-score in assay [2] is -0.145 (inactive). Also, the fold fluorescence in assay [3] was 7.05 [at 219.1 µM] (inactive).
Turning to `O=C1CCC(N2C(=O)c3ccccc3C2=O)C(=O)N1` (centres undefined), in assay [1], the fluorescence slope change is 58.2% (active). The molecule was called inactive in [19]. Besides, in [3], the fold fluorescence is 3.34 [at 193.6 µM] (inactive).
As for `Cc1noc(NS(=O)(=O)c2ccc(N)cc2)c1C`, the molecule was called inactive in assay [19].
Regarding `N=C(N)c1ccc(OCCCCCOc2ccc(C(=N)N)cc2)cc1`, the fluorescence slope change in [1] is 28.9% (inactive). In addition, the growth inhibition in assay [4] is 98% (active); in assay [6] it was 99% (active). Besides, in [5], the inhibition is -2% (inactive). Besides, the result in assay [7], in assay [8], in assay [9] and in assay [10] was inactive.
Consider `NC12CC3CC(CC(C3)C1)C2`, for which the growth inhibition in assay [4] is -1% (inactive); in [6], 98% (active). Besides, the inhibition in [5] was -7% (inactive). The result in [7], in [8], in assay [9] and in [10] was inactive. Moreover, the fold fluorescence in assay [3] is 3.81 [at 330.6 µM] (inactive).
With `CCC1(c2ccccc2)C(=O)NCNC1=O`, in assay [19], the AC50 is 5.9 µM (active).

For the origin of these results see PubChem BioAssay.
